# F508del corr: F508del CFTR correction, initial screen, CFBE line, single point; CFBE cells, YFP halide quenching; stimulated with forskolin plus potentiator P3; % fluorescence drop versus neutral controls; activity (quench increase), % at 7.58 µM; 350,000 tested, 0.36% active; AID 720511, 2013;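 active = mean added fluorescence quench of at least 8% versus neutral control, with both replicates also reaching 8%; inconclusive = only one of the mean or replicate conditions met; inactive = mean below 8% and not both replicates reaching 8%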;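 note: cells transiently co-express mutant CFTR-F508del with the halide-sensitive YFP; corrector assay measuring rescue of mutant channel to the surface after 24 h compound exposure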
# N-glyco inh: increase of ERlucT glycosylation luciferase signal, primary screen, N-linked glycosylation inhibitor project, D54 ERlucT cells, luminescence, set 2 | D54 ERlucT glycosylation luciferase reporter, 24 h; percent of 100 nM tunicamycin response | reporter increase, % at 12.5 µM | 360,000 tested, 0.23% active | AID 588692, 2011;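 active = mean luciferase reporter signal, scaled so untreated is 0 and the glycosylation-blocking control 100, at or above a set limit in every replicate; inconclusive = mean reaches the limit but not every replicate does; inactive = mean below the limit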;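 note: luciferase carries N-glycosylation sites so blocking glycosylation raises the light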
# PvdQ acylase: P. aeruginosa PvdQ acylase inhibitors, primary screen, biochemical, fluorescence, plate reader and imaging, single point; PvdQ acylase [Pseudomonas aeruginosa LESB58]; purified PvdQ acylase; AID 488965, 2010; inhibition, % at 10 µM; 340,000 tested, 0.063% active; in the data active = inhibition above about 30%, passing the limit was not always enough; inconclusive = no clear call, values can overlap the other calls
# RAD54 branch: inhibitors of human RAD54 branch migration, primary screen, biochemical, fluorescence, single point | AID 602329, 2012 | inhibition, % at 10.4 µM | 360,000 tested, 0.14% active | RAD54 Holliday junction branch migration, FAM/BHQ fluorescence | DNA repair and recombination protein RAD54-like (Homo sapiens), Q92698;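 active = mean normalized replicate activity at least 40 and at least half of replicates scoring 40 or more; inconclusive = only one of the two criteria met; inactive = mean below 40 and under half of replicates reaching 40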;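 note: inhibitors cause a drop in the FAM fluorescence signal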
# dFosB act: activators of delta FosB homodimer, primary screen, biochemical, fluorescence polarization, TAMRA-CDK5 oligo, single point. Protein FosB (Mus musculus), P13346. purified delta FosB; percent of positive-control signal above neutral wells. 340,000 tested, 0.99% active. activation, % at 25 µM;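 active = mean activation above about 17%, with every replicate also reaching it, limit read from the data, passing the limit was not always enough; inconclusive = only one of the two conditions met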
# Target sequence (P13346 whole entry, looked up): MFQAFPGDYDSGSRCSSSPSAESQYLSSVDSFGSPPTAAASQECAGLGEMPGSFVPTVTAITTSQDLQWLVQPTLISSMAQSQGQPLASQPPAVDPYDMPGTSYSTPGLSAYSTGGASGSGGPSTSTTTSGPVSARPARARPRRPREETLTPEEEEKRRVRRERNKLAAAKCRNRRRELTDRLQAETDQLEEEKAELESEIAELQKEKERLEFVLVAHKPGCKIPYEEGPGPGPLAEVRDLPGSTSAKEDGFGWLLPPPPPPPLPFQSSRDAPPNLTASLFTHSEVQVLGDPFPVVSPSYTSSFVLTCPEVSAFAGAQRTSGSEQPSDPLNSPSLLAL
# RAD52 inh: RAD52 DNA annealing inhibitors, primary screen, biochemical, FRET, single point, set 2 | recombinant RAD52 DNA annealing, FRET fluorescence | inhibition, % at 18.7 µM | 360,000 tested, 0.46% active | AID 651710, 2012;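 active = every replicate showing at least 50% inhibition; inconclusive = mean inhibition at least 50% but not in every replicate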
# A number is an active result; 0 = inactive; ? = inconclusive; - = no result given; ! = not active in a repeat. Compounds with a hit are over-represented: about 1.5% of the library has one in this group of screens.
SMILES,F508del corr,N-glyco inh,PvdQ acylase,RAD54 branch,dFosB act,RAD52 inh
COc1ccc(C2=Nc3cccc4cccc(c34)N2)cc1,-,0,0,0,54.6,-
Cc1cccc(C)c1NC(=O)Cn1nnc(C(=O)Nc2ccc(F)cc2F)c1N,0,0,0,0,46,0
COc1ccc(/C=C(\C#N)C(=O)OCC(=O)NCc2ccccc2Cl)cc1,0,0,0,-,0,0
Cc1ccccc1-c1ccc([C@@H]2[C@H]3CN(S(C)(=O)=O)CCCCN3[C@H]2CO)cc1,0,-,-,0,-,0
COc1ccc(CN(C)C[C@@H]2Oc3ccc(NC(=O)Nc4ccc5c(c4)OCO5)cc3C(=O)N([C@@H](C)CO)C[C@H]2C)cc1,0,-,-,61.3,-,0
COc1ccc(OC)c(S(=O)(=O)Nc2ccc3c(c2)n(C)c(=O)n3C)c1,0,28,0,0,0,0
CCN(CC)c1ccc2c(cc1=O)[C@@H](NC)CCc1cc(OC)c(OC)c(OC)c1-2,9.5,0,0,0,0,0
CN1/C(=C\C(=O)CSc2nnc(N)s2)C(C)(C)c2ccccc21,0,0,0,0,0,0
Cc1cccc(S(=O)(=O)N2C[C@@H]3N[C@H](C2)C3c2ccc(-c3cccc(C#N)c3)cc2)c1 (stereo partly specified),0,-,-,-,-,53.6!
Cc1cc(C)n(-c2nc(NCCCN(C)C)c3c4c(sc3n2)CCCC4)n1,0,0,-,0,-,53
O=C(N/N=C/c1cccc(OC(=O)c2cccc(Br)c2)c1)c1cccnc1,0,-,0,0,0,0
CN(C)C(=O)c1cccc(-c2ccc3c(c2)[C@H]2[C@H](CCN2C(=O)c2ccccc2)[C@@H](CO)N3C)c1,0,-,-,0,-,0
CC(NC(=O)CSc1ncccn1)c1ccc2c(c1)OCO2 (stereo unspecified),0,0,0,0,0,0
COc1ccccc1-c1cn(CC[C@H]2CC[C@@H](NC(=O)C3CCC3)[C@H](CO)O2)nn1,0,-,-,0,-,0
COC(=O)c1noc(-c2ccc(OC)cc2)n1,-,0,70.9,0,0,-
O=C(Nc1ccc(N2CCOCC2)c2nonc12)C1CCCC1,-,0,0,0,0,-
COc1ccc2c(c1)C(=O)N1[C@H]3c4cc(Cl)ccc4OC[C@@H]3[C@H](c3ccccc3)[C@]1(C)C(=O)N2,0,38,0,0,0,-
Cc1nn(C)cc1NC(=O)C[C@@H]1CC[C@H]2[C@@H](COc3ccc(NC(=O)C4CCC4)cc3C(=O)N2C)O1,0,-,-,0,-,-
COc1ccc(C(=O)c2cc(OC)c(OC)c(OC)c2)cc1OC,13.2,?,0,-,0,0
COc1ccc(S(=O)(=O)Nc2ccc3c(c2)C(=O)N([C@@H](C)CO)C[C@@H](C)[C@@H](CN(C)Cc2ccccc2)OCCCC[C@H](C)O3)cc1,0,-,-,0,-,-
COc1ccc(NC(=O)CCCn2c(=O)c3sccc3n(Cc3cccc(C)c3)c2=O)cc1,0,0,0,0,0,0
O=C(c1cc(-c2ccncc2)nc2c(Cl)cccc12)N1CCN(c2ccccc2F)CC1,13.8,0,0,0,0,0
COc1ccc2c(-c3ccc(OCCN4CCCCC4)cc3)c(-c3ccccc3OC)sc2c1,-,0,0,0,48,-
CO[C@@H]1CN(C)C(=O)c2ccc(NS(C)(=O)=O)cc2OC[C@@H](C)N(C(=O)c2ccc3c(c2)OCO3)C[C@@H]1C,0,-,-,0,-,-
C[C@@H]1CN([C@H](C)CO)C(=O)c2cc(NC(=O)NC3CCCCC3)ccc2O[C@@H](C)CCCCO[C@@H]1CN(C)C(=O)c1ccccc1,0,-,-,0,-,0
SMILES,F508del corr,N-glyco inh,PvdQ acylase,RAD54 branch,dFosB act,RAD52 inh
COCC(=O)N1CC[C@H]2[C@H](CO)Nc3ccc(-c4cccc(C(=O)N(C)C)c4)cc3[C@H]21,0,-,-,0,-,0
COc1ccc(-c2nc3ccccc3s2)cc1,-,0,67.3,-,0,0
CC(C)NC(=O)N(C)C[C@@H]1Oc2cc(C#C[C@@H](C)O)ccc2S(=O)(=O)N([C@H](C)CO)C[C@H]1C,0,-,-,0,-,0
O=C(Nc1ccccc1F)N1CC(=O)N2[C@H](CO)[C@H](c3ccc(-c4cccnc4)cc3)[C@@H]2C1,0,-,-,-,-,0
COc1ccc(N=C(C)C2=C(O)CSC2=O)cc1,0,0,44,0,0,0
Cn1cccc1/C=C1\SC(=Nc2ccc(O)cc2)NC1=O,12,0,0,-,0,0
O=S(=O)(c1ccc(-c2ccccc2)cc1)N1C[C@@H]2N[C@H](C1)[C@@H]2c1ccc(-c2cccnc2)cc1,0,-,-,-,-,72.9
CO[C@@H]1CN(C)C(=O)c2ccc(NC(=O)C3CC3)cc2OC[C@@H](C)N(C(=O)c2ccccn2)C[C@H]1C,0,-,-,-,-,0
N#C/C(=C\c1ccccn1)c1nc2ccccc2s1,40.9,0,0,0,0,0
COc1ccc(CNC(=O)C[C@H]2C=C[C@H](NC(=O)Nc3ccc4c(c3)OCO4)[C@H](CO)O2)cc1,0,-,-,0,-,0
C[C@H]1CCCCO[C@H](CN(C)Cc2ccc3c(c2)OCO3)[C@@H](C)CN([C@@H](C)CO)C(=O)c2cc(NS(=O)(=O)c3ccc(Cl)cc3)ccc2O1,0,-,-,0,-,55
CCOc1cc(N2CCOCC2)c(OCC)cc1NC(=O)c1[nH]c(C)c(C(C)=O)c1C,0,29,0,0,0,0
COc1cccc(CNC(=O)[C@@H]2N[C@@H]3c4ccc(/C=C/c5ccccc5)c(=O)n4C[C@@H]3[C@H]2CO)c1,0,-,-,-,-,-
CO[C@@H]1CN(C)C(=O)c2cc(NC(=O)NC3CCCCC3)ccc2OC[C@@H](C)N(C(C)=O)C[C@@H]1C,0,-,-,0,-,0
Cc1cc(N2CCC(C)CC2)c(F)cc1[N+](=O)[O-],-,0,0,0,0,-
COc1ccc(S(=O)(=O)Nc2cccc3ccc(O)cc23)cc1,14,0,0,0,0,0
C[C@H](CO)N1C[C@H](C)[C@H](CN(C)C(=O)C2CCCCC2)Oc2ncc(-c3cccc(F)c3)cc2C1=O,0,-,-,0,-,0
C[C@H]1CCCCO[C@H](CN(C)C(=O)NC2CCCCC2)[C@@H](C)CN([C@@H](C)CO)C(=O)c2cc(NS(=O)(=O)c3ccc(Cl)cc3)ccc2O1,0,-,-,0,-,0
COc1ccc2c(c1)OC[C@H]1[C@H]2N2C(=O)c3cc(Cl)ccc3NC(=O)[C@@]2(C)[C@H]1c1ccccc1,-,0,0,0,0,-
O=C(CNC(=O)c1ccco1)N=Nc1c(O)n(CCc2ccccc2)c2ccccc12,0,34,0,0,0,0
O=C(N/N=C/c1c(O)ccc2ccccc12)c1ccc(Br)o1,12,0,0,0,30,0
CC(=Nc1ccccc1)C1=C(O)CSC1=O,-,0,0,0,0,-
Cc1occc1C(=O)N/N=C/c1c(O)ccc2ccccc12,10.4,0,0,0,0,0
